In PubChem BioAssay (NCI):
This is part of a sample that, as a whole, favours compounds with a hit. Of some 83,000 tested, about 20% had one in any assay.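 Treatment: one concentration, 48 hours, 96-well format. Scoring: percent growth, with anything below 10 considered active.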 Unmarked numbers belong to inactive results. Calls of active or inactive are those of the source.

The compounds below were run on HL-60(TB) leukemia (assay: NCI-60 one-dose screen, 48 h (100 = growth as untreated, 0 = no growth, -100 = all killed)). Details: 10 µM unless noted.

| Structure (SMILES) | growth |
| --- | --- |
| c1cc[c]([Bi]([c]2ccccc2)[c]2ccccc2)cc1 | 96.6% |
| CCN1C(=O)N(c2ccccc2)C2NC(=S)N(/N=C/C=C/c3ccccc3OC)C21 (centres undefined) | -44.9% (active) |
| CO[C@@H](C)Cn1c(=O)n(C)c2cnc3ccc(-c4cncc(C(C)(C)O)c4)cc3c21 | 8.97% (active) |
| O=c1c2sc3ncc(Br)cc3c2ncn1-c1cccc(Cl)c1 | 84.5% |
| C=CCN(CC#N)CC=C | 106% |
| Cn1cc(-c2csc(-c3cn(C)c4ncccc34)n2)c2cc(Br)cnc21 | 83.1% |
| O=C(/C=C/C12c3ccccc3C(c3ccccc31)C1C(=O)NC(=O)C12)c1ccncc1 (centres undefined) | 2.98% (active) |
| O=C1C(=O)N(Cc2ccc(-c3ccccc3)cc2)c2ccc(OC(F)(F)F)cc21 | 17.7% |
| Cc1c(N2CCCCC2)[nH]c2ccccc12 | 101% |
| COc1cccc(CCC(=O)c2cc3c(N)c(C(=O)Nc4cccc(Cl)c4C)sc3nc2C)c1 | 0.884% (active) |
| COc1cc(/C=C/C(=O)c2ccc(Nc3ncnc4ccccc34)cc2)cc(OC)c1 | 55.5% |
| CCN(CC)CCOc1ccccc1C | 101% |
| COc1ccccc1-[n+]1cc(-c2ccc(-c3ccccc3)cc2)n2c1CCCCC2 | -27.7% (active) |
| C#Cc1ccc(-n2c(/C=C/c3cc(OC)c(OC)c(OC)c3)nc3ncccc3c2=O)cc1 | 26.5% |
| COc1cc(C2C3=C(COC3=O)Nc3cc4c(cc32)OCO4)cc2c1OCO2 (centres undefined) | -8.91% (active) |
| COc1c(N2CC3CCCN(C(C)=O)C3C2)c(F)cc2c(=O)c(C(=O)N[C@H]3C(O)[C@@H](O)C(CO)O[C@H]3O)cn(C3CC3)c12 (some centres undefined) | 103% |
| CCc1ccc2c(c1)N(CCO)C1=C(C(=O)OC1)C2c1cccc(Cl)c1 (centres undefined) | -19.4% (active) |
| COc1ccc(-c2nn(-c3cccc(NC(=O)c4cc(C(F)(F)F)cc(C(F)(F)F)c4)c3)cc2-c2ccncc2)cc1Cl | 88.9% |
| O=C1/C(=C/c2ccc(-c3ccc(Cl)cc3)o2)SC(=S)N1CCc1ccc(O)cc1 | 8.32% (active) |
| CC(C)(C)c1cc(C(C)(C)C)cc(S(=O)(=O)Nc2cc3ccccc3cc2C(=O)NCCN)c1 | -19.8% (active) |

| Structure (SMILES) | growth |
| --- | --- |
| O=C(N/N=C/c1ccc([N+](=O)[O-])o1)c1ccc(O)cc1 | 19.8% |
| CCOC(=O)c1nn(C2CCCCO2)c2ccc(NS(=O)(=O)c3ccc(C)cc3)cc12 (centres undefined) | 97.6% |
| Cc1nc(/N=C(\N)NC(=O)Nc2cccc(Cl)c2)sc1C | 42.8% |
| O=c1nc2n(nc1/C=C/c1ccco1)CC(c1ccc(Cl)cc1)=NN2 | 70.1% |
| O=[N+]([O-])c1ccc(S(=O)(=O)OCCCCOS(=O)(=O)c2ccc([N+](=O)[O-])cc2)cc1 | 101% |
| COc1cccc(NC(=O)OC(C)C)c1 | 72.7% |
| FC(F)(F)c1[nH]ncc1-c1nc2ccc3n[nH]c(C#Cc4cccnc4)c3c2c2c1CCCC2 | 24.4% |
| O=C(NNC(=S)Nc1ccccc1)c1ccccn1 | -6.25% (active) |
| Clc1ccc(C(SCc2ccccc2)SCc2ccccc2)cc1 | 97.6% |
| C#CC[C@@H]1C[C@]2(C)[C@H]3CC[C@@H]4[C@H]5C(C(=C)C)CC[C@]5(C(=O)NCCCCCCCCN)CC[C@@]4(C)[C@]3(C)CC[C@H]2C(C)(C)[C@H]1OC(C)=O (some centres undefined) | 22% |
| Nc1nc(OCc2ccccc2)c2[nH]cnc2n1 | 62.7% |
| CC1=C([Se]CC(OC(=O)[C@@H](CSSC(C)(C)C)NC(=O)C(C)(C)C)C(=O)NCCCCCC(=O)OCc2ccccc2)C(=O)c2ccccc2C1=O (some centres undefined) | -24.4% (active) |
| N#CCCOc1ccccc1 | 88.7% |
| CCCCC(CC)COC(=O)C[N+](C)(C)CCOC(c1ccccc1)c1ccccc1 (centres undefined) | -56.7% (active) |
| O=S(=O)(NCCCNc1cc(-c2cn(-c3ccccc3)nc2-c2cccc(O)c2)ccn1)c1ccc(C(F)(F)F)cc1 | 25% |
| O=C(COc1ccc(-c2nc3cc(Cl)c(Cl)cc3[nH]2)cc1)N=Nc1c(O)[nH]c2ccccc12 | 68.5% |
| CC(c1ccccc1)N1C(=O)C(C2SC(=S)N(C(C)c3ccccc3)C2=O)SC1=S (centres undefined) | 78.2% |
| NS(=O)(=O)Oc1ccc(NC(=O)C2CCCCCC2)cc1 | 99.2% |
| Cc1ccc(S(=O)(=O)N(C)CCCCCC(=O)O)cc1 | 93.4% |
